About 83,000 compounds went through this panel and 20% of them were active in at least one assay; those are over-represented in the sample as a whole.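 Results are percent growth after 48 hours of single-concentration exposure. 100 means growth as in untreated cells, lower positive values show inhibition; negative values down to -100 show cell death.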 A number with no mark means an inactive call. Calls of active or inactive are those of the source. Rule for the calls: active = growth percent below 10; inactive = the rest.

The first test relates to MCF7 breast. The test is described as follows: NCI-60 one-dose screen, 48 h (100 = growth as untreated, 0 = no growth, -100 = all killed). Particulars: 10 µM unless noted.
`N=C(N)c1ccc(-c2ccc(-c3ccc(Cl)cc3Cl)s2)cc1F`: the growth is -65.8% (active).

On to `C/C(C=O)=C\c1ccc2c(c1)OCO2`, for which the growth was 102%.

For `Cc1ccc(/C=C(\C#N)C(=O)Nc2ncc(Cc3cc(Cl)ccc3Cl)s2)o1`, the growth is 49.6%.

As for `C[C@@H]1CC[C@@]2(OC1)O[C@H]1C[C@H]3[C@@H]4CC=C5C[C@@H](O[C@@H]6O[C@H](CO)[C@@H](O[C@@H]7O[C@@H](CO)[C@H](O)[C@H]7O)[C@H](O)[C@H]6O[C@@H]6O[C@@H](C)[C@H](O)[C@@H](O)[C@H]6O)CC[C@]5(C)[C@H]4CC[C@]3(C)[C@H]1[C@@H]2C`, the growth is -87.9% (active). As to `CCOC(=O)c1cn2ncnc(Oc3ccc(NC(=O)NC4CC4)c(F)c3)c2c1C`, the growth was 92.6%.

The subject of a further test is HCT-116 colon. The description is as above. The following applies: 10 µM unless noted.
For the compound `CC1(C)CC[C@]2(C(=O)N3CCOCC3)CC[C@]3(C)C(=CC[C@@H]4[C@@]5(C)C/C(=C/c6ccncc6)C(=O)C(C)(C)[C@@H]5CC[C@]43C)[C@@H]2C1`, the growth was -32.6% (active). On the same count and under the same terms, to `O=C(Nc1cccnc1Nc1ccc(Cl)cc1)c1cn(Cc2ccc(F)cc2)nn1` belongs 84.6%. The same measure, in the same setting: in the case of `C=C1C(=O)O[C@H]2[C@H]1CC/C(CNC(=O)c1cc3ccccc3[nH]1)=C\CC[C@@]1(C)O[C@@H]21` it was -84% (active); in that of `C=CCN=C(N)SCCCCCCSC(N)=NCC=C`, 75.5%; in that of `CNC(=O)c1c(NC(=O)c2ccc(C(C)(C)C)cc2)sc2c(CN(C)C)c(O)ccc12`, -88.4% (active).

Regarding `COc1ccc(C/C(C)=C(\c2ccc(O)cc2)c2ccc(OCCN3CCCC3)cc2)cc1`, the growth was 93.8%. As for `S=c1ssnc1-c1cccs1`, the growth is 89.4%.

For the compound `COc1cc(/C=C/c2cc(/C=C/c3ccc(O)c(OC)c3)n(C(=O)Nc3ccc(F)cc3)n2)ccc1O`, the growth was 4.95% (active). On the same count and under the same terms, in the case of `COc1cc2c3c(n(CCCCNCCCn4c5c(c6cc(OC)c(OC)cc6c4=O)C(=O)c4cc6c(cc4-5)OCO6)c(=O)c2cc1OC)-c1cc2c(cc1C3=O)OCO2` it was 93.9%; in that of `COc1cc(-c2cc(-c3ccc(Nc4ncnc5cc(Cl)ccc45)cc3)nc(N3CCN(C)CC3)n2)cc(OC)c1OC`, 64%; in that of `COc1cc(C(=O)/C=C/c2ccc(N3CCN(C)CC3)cc2)cc(OC)c1OC`, 104%. Same read-out and setting: to `Cc1ccc2[nH]c(=O)c3c(c2c1)OC(N)=C(C#N)C31C(=O)c2cccc3cccc1c23` (stereo not given) belongs 101%.

On to `Cn1c(=O)c2c(nc(NC3=NS(=O)(=O)c4ccccc43)n2Cc2ccccc2)n(C)c1=O`, for which the growth was 103%. In the case of `COc1ccc(C/C(C)=C(/c2ccc(OCCN3CCCCCC3)cc2)c2ccc(OC(=O)NCc3ccccc3)cc2)cc1`, the growth is 64.7%. As for `Cn1cc(-c2csc(-c3cn(C(=O)OC(C)(C)C)c4ccccc34)n2)c2ccnc(Cl)c21`, the growth was 30%. Same read-out and setting: to `CCN(C(=O)N1CCN(c2cc3c(cc2F)c(=O)c(C(=O)O)cn3C2CC2)CC1)c1nc(-c2ccc(C)cc2)cs1` belongs 12.4%; to `COC(=O)c1nc(-c2ccccc2)oc1S(=O)(=O)N1CCC(C(N)=O)CC1`, 43.9%; to `CCCCSCC(=O)c1ccccc1`, 95.2%. As to `Cc1ccc(Nc2nc(-c3ccc(F)cc3)c(C#N)c(=O)n2C)cc1`, the growth was 53.4%.

As for `COc1cccc(OC)c1Oc1c(-c2nc3ccccc3s2)c(C)nn1-c1ccccc1`, the growth is 53.8%. Same read-out and setting: to `Cc1ccccc1CNc1c2ccccc2nc2ccccc12` belongs 7.9% (active); to `COc1ccc2nc3ccccc3c(NCc3ccc(F)cc3)c2c1`, 8.89% (active). Regarding `O=C1NC(=O)c2c1c1c3ccccc3[nH]c1c1oc3cc(Br)ccc3c21`, the growth was 65.1%.

For `COc1ccc(-c2nnc(SCC(=O)Nc3ccc(/C(C)=N\O)cc3)n2-c2ccccc2)cc1OC`, the growth is 69.2%. As for `CC1=CCC[C@@H]2C1(C)CC[C@H](C)[C@@]2(C)CC1=CC(=O)C(SC(C)(C)C)=CC1=O` (stereo not given in full), the growth was 64%.

For `CCn1cc(CNc2ccc(C(=O)Nc3cc4cc(OC)c(OC)cc4c(C)n3)cc2)c(C)n1`, the growth is 25.4%.

Consider `CCCCN1C(=O)/C(=c2\sc3n(c2=O)NC2C(N=3)N(CC)C(=O)N2CC)c2ccccc21` (stereo not given), for which the growth is 13.1%. As for `NC(=O)c1c(NC(=O)c2ccc(Cl)cc2)sc2c1CCC(=O)C2`, the growth is 8.72% (active).

In the case of `CC1(C)CC[C@]2(C(=O)O)CC[C@]3(C)C(=CC[C@@H]4[C@@]5(C)C[C@@H](Cc6cn([C@@H]7O[C@H](CO)[C@@H](O)[C@H](O)[C@H]7O)nn6)[C@H](O)C(C)(C)[C@@H]5CC[C@]43C)[C@@H]2C1`, the growth was 96.4%. Take `CCNCc1ccc(O)c2ncccc12`: the growth is 21.6%. Same read-out and setting: in the case of `CC(C)c1ccc(C(=O)Nc2sc3cc(O)ccc3c2C#N)cc1` it was 15%; in that of `CCOC(=O)c1c(NC(=O)CSc2n[nH]c3nc4ccccc4n23)sc(CC)c1C`, 93.9%. In the case of `COc1cccc(/C=C/C(=O)c2cc3c(N)c(C(=O)Nc4cccc(Cl)c4C)sc3nc2C)c1`, the growth is -34.2% (active). `Cc1nn(-c2ccccc2)c(N2CCCCC2)c1/C=N/NC(=O)Cn1c(=O)sc2ccccc21`: the growth was 77.1%. `COC(=O)Cc1nc(C#N)c(N(C)C)o1`: the growth is 97.1%.

In the case of `N=C(N)c1ccc(-c2ccc(-c3ccc(Cl)cc3Cl)s2)cc1F`, the growth was -36.6% (active). For `C/C(C=O)=C\c1ccc2c(c1)OCO2`, the growth is 108%.

Consider `Cc1ccc(/C=C(\C#N)C(=O)Nc2ncc(Cc3cc(Cl)ccc3Cl)s2)o1`, for which the growth is 54.4%. Regarding `C[C@@H]1CC[C@@]2(OC1)O[C@H]1C[C@H]3[C@@H]4CC=C5C[C@@H](O[C@@H]6O[C@H](CO)[C@@H](O[C@@H]7O[C@@H](CO)[C@H](O)[C@H]7O)[C@H](O)[C@H]6O[C@@H]6O[C@@H](C)[C@H](O)[C@@H](O)[C@H]6O)CC[C@]5(C)[C@H]4CC[C@]3(C)[C@H]1[C@@H]2C`, the growth is -84% (active).

Turning to `CCOC(=O)c1cn2ncnc(Oc3ccc(NC(=O)NC4CC4)c(F)c3)c2c1C`, the growth is 76.9%.

For the origin of these results see PubChem BioAssay (NCI).
